By inhibition is commonly meant the relative decrease from the control value, in per cent.

Drawing on ChEMBL document CHEMBL1961873, “Compounds: GSK PKIS; Assays: Nanosyn kinase panel” (2012), this text covers inhibition for 17 molecules.

The target in assay [1] is CDK3/Cyclin E (Homo sapiens) (UniProt P24864+Q00526). Particulars: at 1 µM.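 Further: each figure is a mean percent inhibition of the CDK3/cyclin E complex.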
In assay [2] the target is Cyclin-dependent kinase 4 (Homo sapiens) (UniProt P11802). As to conditions: at 0.1 µM.
Assay [3] has the same target. As to conditions: at 1 µM.
Assay [4] deals with Cyclin-dependent kinase 5 (Homo sapiens) (UniProt Q00535). As to conditions: at 0.1 µM.
For assay [5] the target is unchanged. As to conditions: at 1 µM.
Assay [6] has as its target Cyclin-dependent kinase 6 (Homo sapiens) (UniProt Q00534). As to conditions: at 0.1 µM.
The target is the same in assay [7]. Particulars: at 1 µM.
Assay [8] has as its target Dual specificity protein kinase CLK2 (Homo sapiens) (UniProt P49760). As to conditions: at 0.1 µM.
Assay [9] shares this target. Particulars: at 1 µM.
The target in assay [10] is Dual specificity protein kinase CLK3 (Homo sapiens) (UniProt P49761). Particulars: at 0.1 µM.
Sequence of Dual specificity protein kinase CLK3 (Homo sapiens) (P49761 whole entry, looked up): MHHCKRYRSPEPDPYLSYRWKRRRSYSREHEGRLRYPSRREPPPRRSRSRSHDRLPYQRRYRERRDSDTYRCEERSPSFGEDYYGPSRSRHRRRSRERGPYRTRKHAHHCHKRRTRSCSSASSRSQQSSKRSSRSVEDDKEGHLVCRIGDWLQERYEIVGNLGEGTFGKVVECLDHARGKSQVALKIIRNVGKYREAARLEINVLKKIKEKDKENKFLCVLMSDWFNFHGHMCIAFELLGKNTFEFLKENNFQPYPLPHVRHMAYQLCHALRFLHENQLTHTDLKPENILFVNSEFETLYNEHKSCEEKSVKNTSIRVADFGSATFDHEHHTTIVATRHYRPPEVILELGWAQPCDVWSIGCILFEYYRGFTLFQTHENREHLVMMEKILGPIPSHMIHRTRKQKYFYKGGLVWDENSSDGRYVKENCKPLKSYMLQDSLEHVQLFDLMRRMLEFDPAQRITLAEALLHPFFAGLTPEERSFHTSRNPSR

Sequence of Cyclin-dependent kinase 6 (Homo sapiens) (Q00534 whole entry): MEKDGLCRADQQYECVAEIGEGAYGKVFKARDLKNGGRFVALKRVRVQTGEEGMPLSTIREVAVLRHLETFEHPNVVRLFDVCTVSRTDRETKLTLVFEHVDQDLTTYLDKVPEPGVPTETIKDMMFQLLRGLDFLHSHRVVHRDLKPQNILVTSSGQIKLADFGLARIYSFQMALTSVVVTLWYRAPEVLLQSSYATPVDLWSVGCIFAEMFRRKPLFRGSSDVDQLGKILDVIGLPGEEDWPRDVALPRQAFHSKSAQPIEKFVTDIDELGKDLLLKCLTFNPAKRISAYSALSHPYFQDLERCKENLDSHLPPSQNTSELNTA
Sequence of Cyclin-dependent kinase 4 (Homo sapiens) (P11802 whole entry): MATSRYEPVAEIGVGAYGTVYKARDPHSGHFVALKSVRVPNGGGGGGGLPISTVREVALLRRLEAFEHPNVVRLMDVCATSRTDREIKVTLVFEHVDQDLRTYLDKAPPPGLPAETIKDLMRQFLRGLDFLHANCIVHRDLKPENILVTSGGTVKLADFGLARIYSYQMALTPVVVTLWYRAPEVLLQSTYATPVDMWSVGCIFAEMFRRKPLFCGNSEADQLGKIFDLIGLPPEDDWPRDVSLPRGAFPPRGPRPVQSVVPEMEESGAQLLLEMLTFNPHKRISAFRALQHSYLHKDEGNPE
Sequence of Dual specificity protein kinase CLK2 (Homo sapiens) (P49760 whole entry, looked up): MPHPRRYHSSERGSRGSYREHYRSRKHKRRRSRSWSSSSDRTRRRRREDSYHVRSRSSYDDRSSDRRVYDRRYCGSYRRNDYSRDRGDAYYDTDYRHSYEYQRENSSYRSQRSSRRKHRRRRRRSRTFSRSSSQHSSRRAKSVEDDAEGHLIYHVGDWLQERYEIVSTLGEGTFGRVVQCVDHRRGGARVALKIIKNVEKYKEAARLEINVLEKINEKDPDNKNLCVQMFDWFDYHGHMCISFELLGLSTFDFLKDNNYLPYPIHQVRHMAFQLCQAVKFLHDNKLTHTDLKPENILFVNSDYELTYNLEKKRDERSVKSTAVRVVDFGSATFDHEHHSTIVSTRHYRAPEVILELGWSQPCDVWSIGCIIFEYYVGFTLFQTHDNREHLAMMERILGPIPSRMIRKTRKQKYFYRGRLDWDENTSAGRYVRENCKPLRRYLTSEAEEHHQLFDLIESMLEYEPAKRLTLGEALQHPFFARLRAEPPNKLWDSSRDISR
Sequence of Cyclin-dependent kinase 5 (Homo sapiens) (Q00535 whole entry, looked up): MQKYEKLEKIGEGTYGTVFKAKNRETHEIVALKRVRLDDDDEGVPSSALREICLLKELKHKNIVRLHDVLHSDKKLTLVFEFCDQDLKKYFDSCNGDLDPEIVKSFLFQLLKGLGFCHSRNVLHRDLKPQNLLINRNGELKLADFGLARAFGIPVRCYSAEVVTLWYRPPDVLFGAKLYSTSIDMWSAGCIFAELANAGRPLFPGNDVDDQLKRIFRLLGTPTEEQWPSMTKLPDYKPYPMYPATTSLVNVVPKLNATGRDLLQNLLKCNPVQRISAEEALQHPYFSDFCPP
Sequence of CDK3/Cyclin E (Homo sapiens) (P24864 whole entry, looked up): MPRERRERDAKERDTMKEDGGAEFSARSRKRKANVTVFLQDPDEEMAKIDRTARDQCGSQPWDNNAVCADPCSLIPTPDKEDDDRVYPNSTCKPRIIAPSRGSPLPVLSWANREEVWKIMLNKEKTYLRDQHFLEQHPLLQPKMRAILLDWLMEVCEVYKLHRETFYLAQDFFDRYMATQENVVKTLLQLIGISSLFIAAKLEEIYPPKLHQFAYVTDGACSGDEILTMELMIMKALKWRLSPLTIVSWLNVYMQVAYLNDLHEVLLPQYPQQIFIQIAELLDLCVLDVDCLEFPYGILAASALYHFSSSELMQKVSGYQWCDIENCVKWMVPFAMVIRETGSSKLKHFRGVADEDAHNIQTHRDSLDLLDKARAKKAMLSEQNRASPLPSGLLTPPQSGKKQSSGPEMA
Sequence of CDK3/Cyclin E (Homo sapiens) (Q00526 whole entry, looked up): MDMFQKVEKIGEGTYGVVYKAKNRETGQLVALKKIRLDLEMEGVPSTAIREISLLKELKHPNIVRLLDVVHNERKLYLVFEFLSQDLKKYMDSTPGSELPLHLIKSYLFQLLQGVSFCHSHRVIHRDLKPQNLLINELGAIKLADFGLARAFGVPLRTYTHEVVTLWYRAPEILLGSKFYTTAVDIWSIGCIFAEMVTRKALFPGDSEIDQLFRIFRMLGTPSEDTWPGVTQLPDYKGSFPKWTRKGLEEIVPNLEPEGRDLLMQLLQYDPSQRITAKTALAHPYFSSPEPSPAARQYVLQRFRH

Take `O=C(Nc1ccc(Oc2ccc3[nH]c(NC(=O)c4ccco4)nc3c2)cc1)Nc1cc(C(F)(F)F)ccc1F`: the inhibition was 0.77% in [1]; -4.32% in assay [2]; -2.74% in assay [3]; -4.37% in assay [4]; -4.57% in [5]; -1.5% in [6]. In addition, the inhibition in assay [7] is -3.48%; in assay [8], 0.35%; in assay [9], 0.71%; in [10], -3.23%.

Consider `OCc1ccc(-c2nc(-c3ccccn3)c(-c3ccc4c(c3)OCO4)[nH]2)cc1`, for which the inhibition in assay [1] is 1.76%; in assay [2], 2.89%; in assay [3], 3.75%; in assay [4], 0.69%; in assay [5], 1.21%; in assay [6], -1%. In addition, the inhibition in assay [7] amounted to 2.55%; in [8] it was 1.74%; in assay [9], 4.27%; in [10], 1.94%.

In the case of `NS(=O)(=O)c1ccc(-c2cc3ccncc3cc2OCc2ccccc2)cc1`, the inhibition in assay [1] is -0.11%; in [2] it was 2.12%; in assay [3], 0.84%; in [4], -0.11%; in assay [5], -1.18%; in assay [6], 3.37%. The inhibition in assay [7] was determined as 2.89%; in [8], 0.98%; in assay [9], 2.04%; in assay [10] it was 1.44%.

As to `Oc1cccc(-c2nc(-c3ccccc3)[nH]c2-c2ccncc2)c1`, the inhibition in assay [1] is -2%; in assay [2] it was 2.45%; in assay [3], 5.74%; in [4] it was 0.71%; in assay [5], 3.06%; in assay [6] it was -1.44%. The inhibition in assay [7] is 6.21%; in [8], 1.81%; in assay [9], 4.52%; in assay [10], 1.66%.

In the case of `COc1cccc(-n2nc(C)c3c(N/N=C(\C)c4ccncc4)ncnc32)c1`, the inhibition is -0.83% in assay [1]; 0.53% in assay [2]; 2.41% in assay [3]; 0.97% in assay [4]; 5.69% in assay [5]; -2.27% in [6]. In addition, the inhibition was 0.77% in assay [7], -2.05% in assay [8], 0.8% in assay [9] and -1.02% in assay [10].

On to `Cc1cc(O)cc(C)c1/C=C/c1cncc(C(=O)N(C)C)c1`, for which the inhibition in assay [1] is 0.31%; in assay [2] it was 2.02%; in assay [3], 5.17%; in [4] it was 1.19%; in assay [5] it was 4.55%; in assay [6] it was -1.04%. Besides, the inhibition was 3.9% in assay [7], 2.35% in assay [8], 2.69% in assay [9] and -0.01% in [10].

As for `CN(C)CCCn1c(-c2nonc2N)nc2cnccc21`, the inhibition is -0.71% in [1]; 3.12% in assay [2]; 4.13% in assay [3]; 1.36% in [4]; 1.99% in assay [5]; -4.78% in [6]. For the same molecule, the inhibition in [7] worked out at 1.95%; in [8], 2.66%; in assay [9], 2.51%; in assay [10], 1.05%.

For the molecule `CCS(=O)(=O)c1ccc(OC)c(Nc2ncc(-c3cccc(OC)c3)o2)c1`, the inhibition was 3.18% in [1]; 1.8% in [2]; 3.35% in assay [3]; 0.02% in assay [4]; 1.71% in assay [5]; 3.87% in assay [6]. For the same molecule, the inhibition is 5.07% in assay [7], 34.8% in assay [8], 86% in assay [9] and 2.36% in [10].

As for `CN1CCN(C(=O)c2ccc(NC(=O)Nc3ccc(N(C)c4ccnc(Nc5ccc(CS(C)(=O)=O)cc5)n4)cc3)cc2)CC1`, the inhibition in assay [1] is 2.12%; in [2], 2.05%; in assay [3] it was 5.68%; in assay [4], 1.54%; in assay [5] it was 8.48%; in assay [6], -6.28%. Moreover, the inhibition in assay [7] was found to be 3.8%; in [8] it was 0.17%; in assay [9], 3.57%; in assay [10], 0.18%.

As to `c1ccc(Nc2ncc(-c3ccccc3)o2)cc1`, the inhibition is 5.78% in assay [1]; 3.04% in assay [2]; 11.5% in assay [3]; 2.22% in [4]; 10.4% in [5]; 2.71% in assay [6]. The inhibition in assay [7] was 21.7%; in assay [8] it was 0.96%; in [9], 3.74%; in [10], -0.17%.

For the molecule `C[C@@H](Oc1cc(-n2cnc3ccc(OCC4CCN(C)CC4)cc32)sc1C(N)=O)c1ccccc1C(F)(F)F`, the inhibition in assay [1] was 0.6%; in [2] it was -1.73%; in assay [3] it was 1%; in [4] it was 0.01%; in assay [5], 3.08%; in assay [6] it was -3.79%. For the same molecule, the inhibition in [7] was -1.66%; in assay [8], 1.74%; in [9], 9.73%; in assay [10], -0.19%.

For the molecule `NS(=O)(=O)c1ccc(N/N=C2\C(=O)Nc3ccc(Cl)cc32)cc1`, the inhibition in assay [1] is 83.7%; in assay [2] it was 6.36%; in assay [3], 28%; in [4], 18%; in assay [5], 61%; in assay [6], 15.3%. Moreover, the inhibition in [7] is 56.7%; in assay [8], 0.8%; in assay [9] it was 2.45%; in [10], 1.72%.

As to `Cc1ccc2c(-c3ccnc(Nc4cccc(C(F)(F)F)c4)n3)c(-c3ccccc3)nn2n1`, the inhibition is -1.25% in assay [1]; 4.12% in [2]; 7.65% in assay [3]; 2.11% in assay [4]; 4.09% in assay [5]; -1.73% in assay [6]. In addition, the inhibition in [7] was 1.79%; in assay [8], -0.15%; in [9], 2.76%; in assay [10], 0.65%.

On to `NC(=O)c1cccc(Nc2nccc(Nc3cccc(F)c3)n2)c1`, for which the inhibition in assay [1] is 3.01%; in assay [2] it was 0.31%; in assay [3] it was 2.2%; in assay [4], 0.58%; in [5], 3.99%; in assay [6], -1.89%. Also, the inhibition in assay [7] was 0.33%; in assay [8] it was 0.31%; in assay [9], 5.73%; in assay [10], -0.43%.

With `CS(=O)(=O)Nc1cccc(-c2ccc3c(NC(=O)C4CC4)n[nH]c3c2)c1`, the inhibition in assay [1] was 3.8%; in assay [2] it was 0.3%; in [3], 2.88%; in assay [4] it was 0.92%; in assay [5], 2.86%; in assay [6], -5.62%. For the same molecule, the inhibition in assay [7] is 6.33%; in [8] it was 2.8%; in assay [9], 3.81%; in [10], -0.87%.

In the case of `N#Cc1cccc(Nc2nccc(-c3cnn4ncccc34)n2)c1`, the inhibition was found to be 99.9% in assay [1]; 71% in assay [2]; 83.7% in assay [3]; 80.3% in [4]; 87% in assay [5]; 61.9% in assay [6]. Also, the inhibition in assay [7] came to 84%; in [8] it was 98.9%; in assay [9], 96.9%; in [10], 56.7%.

With `O=C1Nc2ccc(-c3cccnc3)cc2C1=Cc1cc(Br)c(O)c(Br)c1`, the inhibition turned out to be 2.98% in [1]; 3.31% in assay [2]; 3.8% in assay [3]; 1.01% in [4]; 1.79% in assay [5]; 5.85% in [6]. The inhibition in [7] came out at 6.68%; in assay [8], 32.2%; in assay [9] it was 84.6%; in [10], 7.23%.
